# Source: the supplement of paper PMC6555819
# Tested on: VDR:RXRa (NR concentration 270 nM, RXRa partner concentration 90 nM)
# Assay: PBM binding z-score (relative to random genomic background probes); higher = stronger binding; sequences stand for … in GC…GCGATTGACAGCGTAGAATGAAGG
# Description: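 Protein-binding microarray (Agilent 4x180K custom design, double-stranded 60-nt probes: 5' GC cap, 34-nt variable region, 24-nt constant primer region; full probe sequence given). Purified or IVT nuclear receptor:RXRα heterodimers (3:1 NR:RXRα, mostly 270:90 nM) or homodimers were incubated for 1 h in PBS with 2% milk and no ligand, then detected with Alexa488 antibodies. Fluorescence from o1-orientation probes (~5 replicates averaged) was converted to z-scores against 500 random hg19 background probes. Variable regions are seed direct-repeat (DR0–DR5) sites, all their single-nucleotide variants and half-site ablations.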
row,Sequence,PBM binding z-score
1,AGTCAAAGTTCACTATGTAACGTAAGATTCAGCT,3.89
2,TCTAGCAGGCCAGAGGCTCACTCAAGAGGTACGG,-0.485
3,CCTACTGGTCCATCAGGTCATTGATATCAACGTT,2.46
4,ACAGACAGGTGATGAAGGTCACTCAGGCTATCAT,4.67
5,ACTCTTAGTTGAGACGAGGGCAACCGATAGGTTG,0.492
6,ACTATTAGTTGAGACGAGGTCAACCGATAGGTTG,4.47
7,AGCATGAGGTTAAGATCAGGGAAACAGAATACAT,1.36
8,ACTAGCAGGCCAAGTTTGGGTCACGCAAACAAAG,1.36
9,CCTATTGGGCCACGAAAGGTCATTGATTCAGTGA,4.16
10,GCTAGCAGGCCATTTGGGTCACTCAGTGACGGGC,0.711
11,TAGCCTAGGTCATTGGGCCAGTCTAGTACGCATC,1.98
12,CAAACTAGGTCAAGAGGTCGAAGTCCGCTTCCCG,4.04
13,TCTCGTAGGACACGAAGGTCAGAGCTTTCCAGAG,1.71
14,CCGACTGGGGCAAAGGTTCCCATACTCAGTACGA,-0.179
15,TCGAGTAGTTTAGTCGGGGCATTCAGCCAACATA,0.157
16,TCTAACAGGCCAGAGGGTCACTCAAGAGGTACGG,1.76
17,GCTTGTAGATCAAGGTTCAGAAAGACTAAGCTAA,0.919
18,CAAGACAGGTGAGAAGGTAACTCAGCCTCGATTA,-0.155
19,CCTAGTTGGTTAAGGTCACACACGCTATAGGTAC,4.4
20,CCTCGGAGGACAACAGGAGGTCAGGGCTGCCAGA,1.62

row,Sequence,PBM binding z-score
1,CAGCCTAGGTCAGTGCCAGTATAGGAGGAACGTT,-0.0475
2,TCTTCTAGATCAACAGGAGGTTAAGAAAGATCGA,0.728
3,TAGCCTAGGTCAGATCAGGCCAGTATACGCTATA,0.996
4,TCGGACAGGTGAAGGTAACTCAGGTACGCAGTCG,0.531
5,CGAACTAGTTCATCCAGGACAGTGAATACATTGA,2.23
6,GCTAGCAGGCAATTTGGGTCACTCAATGACGGGC,0.222
7,CCAGACAGGTCAAAGGTAACTCAGTCTGGTACGC,3.86
8,CAAACTAGGTCAAGCTCAAAGTCGGTTTGTGCCA,1.7
9,AGAACGAGGGCAATGAGTTGAAAGCACGGGTGGC,5.39
10,TTACAAAGGTGAAGGTCGTTGATCCCTCTGTAGA,2.19
11,GTAGCAAGGTGAATAGGTCGTTGATGAGTAGGCG,0.451
12,CAAACTAGGTCAAAGCTCAAAGTCGAGCCAACCA,1.74
13,TAGCCTAGGTCAGTGGGCCAGTATAGTACGCATC,0.148
14,GCGACTGGGGCAAAGCATGTTACCATAAGGTTGG,-0.497
15,GCTAGTTGTTCAGTAAAAGGTCACACACCGGTCG,3.93
16,TCTATTAGTTGATTAGGTCAACCGAAACAGCGGA,1.94
17,CGAATTAGGTCATTGACAGGACAGTGAATAGTAA,2.3
18,GCGACTGGGGCATCAGCAGGTTACCTTAACTTAA,-0.355
19,ATCGAAAGGTCGAGGTGCGTATAGAGAAAGGGAA,2.16
20,GGAACGCGGGCAAAGTTGATAGCATCTGTCGACG,-0.564
